Experiment [1] can be described thus: Nuclear factor erythroid 2-related factor 2/antioxidant responsive element (Nrf2/ARE) small molecule agonists: qHTS cell viability counter screen in human keratinocytes (AID 1919968; active = well fitted curve in the direction sought with a large enough effect in the repeat runs; an effect the other way counts as inactive or inconclusive; also: nearly all actives have a fitted effect of over 55% in size; also: potency is read from the fitted curve at half-maximal effect). The gist of the method:
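Cells of the KeratinoSens line were plated at 1,500 per well and left for 5 h before compound transfer from DMSO stocks. After a 23 h incubation (37 C, 5% CO2), CellTiter-Fluor was added. Signal was taken as fluorescence intensity 1 h later.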
(In general: In qHTS, concentration-response curves come from the screen itself.)

Experiment [2] in a line: Nuclear factor erythroid 2-related factor 2/antioxidant responsive element (Nrf2/ARE) small molecule agonists: luciferase reporter gene qHTS assay in human keratinocytes (AID 1919969). Also: nearly all actives have a fitted effect of over 35% in size. Also: potency is read from the fitted curve at half-maximal effect.
Experiment [3] deals with Gonadotropin-releasing hormone receptor (Homo sapiens) (UniProt P30968). Description: Human gonadotropin-releasing hormone receptor (GnRHR) small molecule agonists, calcium flux assay in GnRHR-HEK293 cells (AID 1920063). Also: nearly all actives have a fitted effect of over 35% in size. The gist of the method: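 Compounds dissolved in DMSO are pin-transferred onto dye-loaded GnRHR-HEK293 cells, which were seeded 18 h before at 37 C/5% CO2. Calcium signal is read as fluorescence intensity at 1 s intervals for 3 min.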

For experiment [4], the target named is KiSS-1 receptor (Homo sapiens) (UniProt Q969F8). The experiment can be described thus: Human kisspeptin (KISS1R) small molecule agonists, calcium flux assay in KISS1R-HEK293 cells (AID 1920064; active = well fitted curve in the direction sought with a large enough effect in the repeat runs; an effect the other way counts as inactive or inconclusive). In short, it runs like this:
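Cell line: HEK293, stable human KISS1R. Dye loading 1 h at 37 C after 18 h culture. Read: kinetic fluorescence, 480/540 nm, 3 min at 1 s intervals.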
(In general: Calcium flux is commonly read through the fluorescence of an indicator in the cells.)

A short description of experiment [5]: G protein-coupled receptor (GPCR) small molecule agonists, calcium flux assay: HEK293 wild type cell line counter screen (AID 1920065). The gist of the method:
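Tox21 10K compounds, 15 concentrations each in triplicate, pin-transferred in DMSO onto dye-loaded cells; kinetic read at 480/540 nm for 3 min, 1 s intervals.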

Experiment [6] can be described thus: p53 small molecule agonists, cell-based qHTS assay with human liver microsomes: qHTS cell viability counter screen (AID 1963579). Also: nearly all actives have a fitted effect of over 45% in size. Also: potency is read from the fitted curve at half-maximal effect. In short, it runs like this:
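p53RE-bla cells (4,000/well) were pre-incubated 5 h at 37 C, then given compounds in DMSO plus human liver microsomes (0.5 mg/mL final) and NADPH (0.5 mg/mL final) for 16 h at 37 C. Viability was read by CellTiter-Glo luminescence.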

A short description of experiment [7]: p53 small molecule agonists, cell-based qHTS assay with rat liver microsomes: qHTS cell viability counter screen (AID 1963580). Also: nearly all actives have a fitted effect of over 45% in size. Also: potency is read from the fitted curve at half-maximal effect. The gist of the method:
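Luminescent ATP readout (CellTiter-Glo, 30 min at room temperature) reports viability of p53RE-bla HCT-116 cells after 16 h at 37 C with test compounds under metabolic activation by rat liver microsomes and NADPH at 0.5 mg/mL final each.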

Experiment [8] in a line: p53 small molecule agonists, cell-based qHTS assay: qHTS cell viability counter screen (AID 1963581). Also: nearly all actives have a fitted effect of over 45% in size. In short, it runs like this: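 ATP content measured by luminescence in HCT-116 p53RE-bla cells treated 16 h at 37 C, same wells as the reporter screen.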
Experiment [9] addresses 5-hydroxytryptamine receptor 2A (Homo sapiens) (UniProt P28223). The experiment can be described thus: 5-hydroxytryptamine receptor 2A (HTR2A) small molecule antagonists, cell-based qHTS assay (AID 1963586). Also: nearly all actives have a fitted effect of over 45% in size. The gist of the method: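 CHO cells stably expressing human HTR2A were plated for 18 h at 37 C, then loaded with calcium dye for 1 h. Compounds were preincubated 5 min at room temperature before DOI (4 nM solution) was added. Kinetic fluorescence was read for 3 min.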

Experiment [10] has the same target. The experiment can be described thus: 5-hydroxytryptamine receptor 2A (HTR2A) small molecule agonists, cell-based qHTS assay (AID 1963587). Also: nearly all actives have a fitted effect of over 30% in size. In short, it runs like this:
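HTR2A-CHO cells, plated 18 h at 37 C/5% CO2, dye-loaded 1 h at 37 C; compounds in DMSO added by pin tool (agonist mode). Intracellular calcium flux read as kinetic fluorescence on FDSS over 2 min at 1 s intervals.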

In experiment [11] the target is Muscarinic acetylcholine receptor M1 (Homo sapiens) (UniProt P11229). Description: Cholinergic receptor muscarinic 1 (CHRM1) small molecule antagonists, cell-based qHTS assay (AID 1963588). Also: nearly all actives have a fitted effect of over 40% in size. Also: potency is read from the fitted curve at half-maximal effect. In short, it runs like this:
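Compounds were tested at 15 concentrations in three independent runs. Dye-loaded CHRM1-CHO cells were exposed 5 min at room temperature before stimulation by acetylcholine added at 50nM. Intracellular calcium was read kinetically on FDSS for 3 min.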

For experiment [12] the target is unchanged. The experiment can be described thus: Cholinergic receptor muscarinic 1 (CHRM1) small molecule agonists, cell-based qHTS assay (AID 1963589). Also: nearly all actives have a fitted effect of over 35% in size. In short, it runs like this:
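Homogeneous fluorescence calcium flux, agonist mode. Human M1-expressing CHO cells; compound dosed at 15 concentrations, three independent runs; signal sampled every 1 sec.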

Experiment [13] in a line: cAMP Responsive Elements (CRE) small molecule agonists, cell-based qHTS assay (AID 1963590). The gist of the method:
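HEK 293T cells stably bearing CRE-bla were plated at 2,000 cells per well and rested 18 h. Compounds, positive controls or DMSO were added for 3 h at 37 C. LiveBLAzer B/G substrate was then loaded for 2 h at room temperature.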

Experiment [14] is described as follows: cAMP Responsive Elements (CRE) small molecule antagonists, cell-based qHTS assay (AID 1963591; active = well fitted inhibition curve with a large enough effect in the signal ratio in the repeat runs, not every such curve was filed as active; the % refers to the signal ratio). In short, it runs like this: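 First, CRE-bla HEK293T cells settled 18 h at 37 C. Next, compound and 0.25 uM final NKH477 were applied for 3 h. Last, LiveBLAzer B/G substrate was loaded for 2 h at room temperature.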
For experiment [15], the target named is Beta-2 adrenergic receptor (Homo sapiens) (UniProt P07550). Description: Adrenergic beta2 receptor (ADRB2) small molecule antagonists, cell-based qHTS assay (AID 1963592). Also: series mostly up to about 92 µM; nearly all actives have a fitted effect of over 50% in size. In short, it runs like this:
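Assay format: CHO-ADRB2 cells, 18-20hr seeding at 37C/5% CO2, then compound plus 1nM isoproterenol agonist mix for 0.5hr RT. Homogeneous time-resolved fluorescence cAMP detection after 1hr, expressed as 665/615 nm ratio.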

Experiment [16] shares this target. Description: Adrenergic beta2 receptor (ADRB2) small molecule agonists, cell-based qHTS assay (AID 1963593).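 Also: CHO cells stably overexpressing human ADRB2.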 In short, it runs like this:
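CHO cells stably over-expressing ADRB2 were plated overnight at 37C, then dosed with compounds plus a stimulation mix containing 100uM IBMX and 25uM Ro-20-1724 for 0.5hr at room temperature. cAMP was measured by HTRF competition, 1hr.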

The target in experiment [17] is D(2) dopamine receptor (Homo sapiens) (UniProt P14416). The experiment can be described thus: Dopamine D2 receptor (DRD2) small molecule agonists, cell-based qHTS assay (AID 1963594). Also: nearly all actives have a fitted effect of over 35% in size. The gist of the method:
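HEK293 cells stably expressing DRD2 were cultured 24 h at 37 C, then given Ro20-1724 (0.1 mM final) and compounds for 10 min at room temperature. NKH477 (200nM) was then added for 30 min. cAMP was read by HTRF.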

The target is the same in experiment [18]. Description: Dopamine D2 receptor (DRD2) small molecule antagonists, cell-based qHTS assay (AID 1963595; active = well fitted inhibition curve with a large enough effect in the signal ratio in the repeat runs, with a control signal flat; the % refers to the signal ratio). In short, it runs like this: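 Readout: HTRF cAMP, cAMP-d2 competing with cellular cAMP for anti-cAMP cryptate, read after 1 h. Cells: DRD2-HEK293. Conditions: 0.1 mM Ro20-1724, 12 nM quinpirole, 200 nM NKH477, 30 min RT.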
Experiment [19] is described as follows: p53 small molecule agonists, cell-based qHTS assay with rat liver microsomes (AID 1963578). The gist of the method: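 p53RE-bla cells were exposed to compounds together with rat liver microsomes (0.5 mg/mL final) and NADPH (0.5 mg/mL final) for 16 h at 37 C, then read by LiveBLAzer beta-lactamase fluorescence after 2 h at room temperature.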
The nature of experiment [20]: p53 small molecule agonists, cell-based qHTS assay (AID 1963582; active = well fitted activation curve with a large enough effect in the signal ratio in the repeat runs, not every such curve was filed as active; the % refers to the signal ratio). The gist of the method:
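16 h compound exposure (37 C) of p53 response element–bla cells, preceded by 5 h recovery at 37 C/5% CO2; read-out via LiveBLAzer B/G FRET substrate, 2 h RT, fluorescence intensity.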

The values below come from PubChem BioAssay (Tox21).

“And” between values parts separate entries of the source, which are not always exact repeats. Equal entries are not always repeated. Results filed as inconclusive are left out. The source holds several records for some structures; these can differ, active in one and inactive in another. The source made the active and inactive calls. Unless noted, calls follow the shape of the full dose curve.

Sequence of Muscarinic acetylcholine receptor M1 (Homo sapiens) (P11229 whole entry, looked up): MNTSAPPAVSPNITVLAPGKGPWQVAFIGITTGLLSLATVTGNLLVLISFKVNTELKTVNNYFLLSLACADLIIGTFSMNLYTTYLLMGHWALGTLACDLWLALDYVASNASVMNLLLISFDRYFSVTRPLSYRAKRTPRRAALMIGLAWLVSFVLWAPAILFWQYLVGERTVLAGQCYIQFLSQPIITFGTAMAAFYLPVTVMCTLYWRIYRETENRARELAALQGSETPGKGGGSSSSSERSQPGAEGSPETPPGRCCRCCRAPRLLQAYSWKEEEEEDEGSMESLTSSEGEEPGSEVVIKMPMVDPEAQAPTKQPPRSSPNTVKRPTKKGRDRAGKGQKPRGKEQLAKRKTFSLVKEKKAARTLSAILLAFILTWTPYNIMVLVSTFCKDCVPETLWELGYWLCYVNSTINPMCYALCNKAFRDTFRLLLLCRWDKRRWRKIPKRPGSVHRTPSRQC
Sequence of Beta-2 adrenergic receptor (Homo sapiens) (P07550 whole entry, looked up): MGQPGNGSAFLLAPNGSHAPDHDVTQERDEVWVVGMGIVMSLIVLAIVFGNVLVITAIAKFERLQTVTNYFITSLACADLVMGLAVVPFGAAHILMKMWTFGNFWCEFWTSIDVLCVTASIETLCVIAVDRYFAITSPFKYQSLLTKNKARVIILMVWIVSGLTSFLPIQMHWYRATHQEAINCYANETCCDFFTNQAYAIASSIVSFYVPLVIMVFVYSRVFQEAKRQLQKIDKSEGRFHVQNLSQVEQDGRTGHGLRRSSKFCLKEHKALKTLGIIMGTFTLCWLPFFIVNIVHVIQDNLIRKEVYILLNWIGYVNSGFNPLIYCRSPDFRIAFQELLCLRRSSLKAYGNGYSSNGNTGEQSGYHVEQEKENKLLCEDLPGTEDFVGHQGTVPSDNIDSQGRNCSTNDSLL
Sequence of Gonadotropin-releasing hormone receptor (Homo sapiens) (P30968 whole entry, looked up): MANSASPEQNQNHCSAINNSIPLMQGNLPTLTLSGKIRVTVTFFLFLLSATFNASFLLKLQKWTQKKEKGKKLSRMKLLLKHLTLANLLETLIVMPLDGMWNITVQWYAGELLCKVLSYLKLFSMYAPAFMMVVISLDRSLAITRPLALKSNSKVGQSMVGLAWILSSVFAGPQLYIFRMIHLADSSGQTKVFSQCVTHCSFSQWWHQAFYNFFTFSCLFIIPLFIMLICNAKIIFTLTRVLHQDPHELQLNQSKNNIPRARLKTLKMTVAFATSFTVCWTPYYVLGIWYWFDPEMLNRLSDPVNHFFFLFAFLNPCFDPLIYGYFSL
Sequence of D(2) dopamine receptor (Homo sapiens) (P14416 whole entry, looked up): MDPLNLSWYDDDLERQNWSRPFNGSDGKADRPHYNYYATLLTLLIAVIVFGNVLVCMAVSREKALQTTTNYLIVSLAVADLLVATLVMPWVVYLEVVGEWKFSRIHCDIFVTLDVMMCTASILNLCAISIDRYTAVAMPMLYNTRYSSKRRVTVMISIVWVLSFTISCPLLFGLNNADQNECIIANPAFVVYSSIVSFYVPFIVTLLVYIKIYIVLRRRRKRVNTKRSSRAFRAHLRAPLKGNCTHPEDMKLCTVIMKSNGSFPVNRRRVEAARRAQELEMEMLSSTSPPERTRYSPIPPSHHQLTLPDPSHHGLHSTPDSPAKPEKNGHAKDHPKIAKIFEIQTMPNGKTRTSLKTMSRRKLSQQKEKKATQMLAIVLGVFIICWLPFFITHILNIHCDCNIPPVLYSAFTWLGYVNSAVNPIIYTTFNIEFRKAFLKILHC
Sequence of 5-hydroxytryptamine receptor 2A (Homo sapiens) (P28223 whole entry, looked up): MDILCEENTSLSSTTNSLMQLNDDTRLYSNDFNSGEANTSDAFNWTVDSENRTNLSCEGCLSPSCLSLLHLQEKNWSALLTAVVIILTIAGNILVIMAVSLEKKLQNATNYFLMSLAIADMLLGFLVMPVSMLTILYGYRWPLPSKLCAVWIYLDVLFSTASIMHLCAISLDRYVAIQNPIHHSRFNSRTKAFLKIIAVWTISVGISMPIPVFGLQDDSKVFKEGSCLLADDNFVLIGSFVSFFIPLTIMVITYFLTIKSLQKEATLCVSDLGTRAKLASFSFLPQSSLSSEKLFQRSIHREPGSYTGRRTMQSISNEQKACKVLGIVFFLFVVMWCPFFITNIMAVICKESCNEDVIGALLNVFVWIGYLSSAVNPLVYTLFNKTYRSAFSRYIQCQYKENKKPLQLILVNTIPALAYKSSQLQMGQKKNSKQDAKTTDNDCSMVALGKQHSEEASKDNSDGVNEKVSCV
Sequence of KiSS-1 receptor (Homo sapiens) (Q969F8 whole entry, looked up): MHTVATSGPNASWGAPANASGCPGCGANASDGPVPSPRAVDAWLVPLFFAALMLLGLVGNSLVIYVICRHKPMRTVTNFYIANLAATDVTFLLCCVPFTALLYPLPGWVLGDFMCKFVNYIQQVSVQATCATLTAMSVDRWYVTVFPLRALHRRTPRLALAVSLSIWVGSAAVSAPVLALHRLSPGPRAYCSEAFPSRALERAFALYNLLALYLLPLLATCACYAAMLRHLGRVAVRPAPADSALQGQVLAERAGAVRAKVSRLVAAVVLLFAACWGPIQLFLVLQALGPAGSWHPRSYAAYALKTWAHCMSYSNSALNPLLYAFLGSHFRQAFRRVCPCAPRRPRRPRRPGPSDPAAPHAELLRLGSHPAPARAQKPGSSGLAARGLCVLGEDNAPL

For the molecule `CNC(=O)CSP(=S)(OC)OC`, the Potency entry in [1], in [2], in [3], in [4], in [5] and in [6] was “inactive” throughout. For the same molecule, the Potency result in experiment [7], in experiment [8], in experiment [9], in experiment [10], in [11] and in [12] was “inactive” each time. The Potency entry in [13], in experiment [14], in experiment [15], in experiment [16], in [17] and in experiment [18] was “inactive” in each case.
`OCCOCCO`: the Potency entry in experiment [1], in experiment [2], in [3], in experiment [4], in experiment [5] and in experiment [6] was “inactive” in each case. The Potency entry in experiment [7], in experiment [8], in experiment [9], in experiment [10], in experiment [11] and in [12] was “inactive” in each case. Moreover, the Potency result in [13], in experiment [14], in experiment [15], in [16], in experiment [17] and in [18] was “inactive” in each case.
As for `O=C(O)C(Cl)Cl`, the Potency entry in [1], in [2], in experiment [3], in experiment [4], in experiment [5] and in [6] was “inactive” in each case. Also, the Potency result in experiment [7], in experiment [8], in experiment [9], in experiment [10], in experiment [11] and in experiment [12] was “inactive” in each case. Also, the Potency entry in experiment [13], in experiment [14], in experiment [15], in experiment [16], in [17] and in experiment [18] was “inactive” each time.
On to `CCOP(=S)(OCC)Oc1ccc2c(C)c(Cl)c(=O)oc2c1`, for which the Potency result in [1], in [3], in experiment [4], in experiment [5], in experiment [19] and in experiment [6] was “inactive” each time. Moreover, the Potency result in experiment [7], in [8], in experiment [20], in [9], in experiment [10] and in [11] was “inactive” each time. Besides, the Potency entry in [12], in experiment [15], in [17] and in experiment [18] was “inactive” throughout. Further, the Potency result in [2] was “inactive and 10.6 µM (active)”.
As to `CCCCCCCCCCn1cc[n+](C)c1`, the Potency result was “inactive and 61.4 µM (active) and 30.6 µM (active)” in experiment [1]; 46.2 µM (active) and inactive in [6]; 36.7 µM (active) and inactive in [7]. For the same molecule, the Potency entry in [2], in experiment [3], in [4], in experiment [5], in experiment [19] and in experiment [8] was “inactive” each time. Moreover, the Potency result in experiment [9], in [10], in experiment [12], in experiment [15], in [16] and in experiment [17] was “inactive” each time. Further, the Potency entry in [18] is “inactive”.
`CCOP(=S)(OCC)Oc1ccc([N+](=O)[O-])cc1`: the Potency entry in experiment [1], in experiment [2], in experiment [3], in experiment [4], in experiment [5] and in experiment [6] was “inactive” throughout. Also, the Potency result in experiment [7], in experiment [8], in experiment [20], in experiment [9], in experiment [10] and in [12] was “inactive” throughout. Also, the Potency result in experiment [13], in [14], in experiment [15], in experiment [16], in [17] and in experiment [18] was “inactive” throughout. The Potency in experiment [11] was 9.54 µM (active) and 18.3 µM (active).
As for `CNC(=O)O/N=C(\SC)C(=O)N(C)C`, the Potency result in experiment [1], in [2], in experiment [3], in experiment [4], in [5] and in experiment [6] was “inactive” throughout. The Potency result in experiment [7], in experiment [8], in experiment [20], in experiment [9], in [10] and in [11] was “inactive” in each case. For the same molecule, the Potency entry in [12], in experiment [13], in experiment [14], in [15], in [16] and in experiment [17] was “inactive” each time. The Potency entry in experiment [18] was “inactive”.
